28 compounds from PubChem BioAssay (NCATS) can be followed below.

SMILES strings stand for the structures. Results filed as inconclusive are left out. Active and inactive are the calls of the source. Calls come from the whole dose curve; as a rule, active = well fitted curve in the direction sought with a large enough effect; inconclusive = small, poorly fitted or top-dose-only effect, or another doubt; inactive = no such curve, though single readings can be large; an effect the other way counts as inactive or inconclusive.

Assay [1] can be described thus: qHTS of pediatric cancer cell lines to identify multiple opportunities for drug repurposing: Primary screen for OHS-50 cells (AID 1347103). Note: nearly all actives have a fitted effect of over 40% in size. A digest of the protocol:
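Cells (500-1,000/well) rested 5 h, then received compounds for 48 h; metabolically active cells were measured by CellTiter-Glo luminescence. Final concentrations spanned up to 46 µM (MIPE, 11-point) or 0.59 nM-46 µM (NPC, 8-point) in primary screens, 11-point in follow-ups.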

Assay [2] in a line: qHTS of pediatric cancer cell lines to identify multiple opportunities for drug repurposing: Primary screen for RD cells (AID 1347104). Note: nearly all actives have a fitted effect of over 55% in size. The gist of the method: (§1)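 Phenotypic viability qHTS, 48 h compound exposure, CellTiter-Glo luminescence read-out; multi-concentration dosing so that potency and efficacy derive directly from the primary screen's curves.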
For orientation: In qHTS, concentration-response curves come from the screen itself.

The nature of assay [3]: qHTS of pediatric cancer cell lines to identify multiple opportunities for drug repurposing: Primary screen for MG 63 (6-TG R) cells (AID 1347105). Note: nearly all actives have a fitted effect of over 50% in size. The gist of the method: as §1
Assay [4] can be described thus: qHTS of pediatric cancer cell lines to identify multiple opportunities for drug repurposing: Primary screen for control Hh wild type fibroblast cells (AID 1347106).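 Note: series mostly up to about 46 µM; a drop in luminescence marks cytotoxicity and a rise apparent proliferation; nearly all actives have a fitted effect of over 55% in size.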 A digest of the protocol:
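Viability after 48 h compound treatment at 37C, 500-1,000 cells/well, read as ATP luminescence with CellTiter-Glo. Primary screens used 11-point (MIPE, 0.78 nM-46 µM) or 8-point (NPC, 0.59 nM-46 µM) final concentrations; follow-up screens used 11-point dilutions.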

Assay [5] in a line: qHTS of pediatric cancer cell lines to identify multiple opportunities for drug repurposing: Primary screen for Rh30 cells (AID 1347107). Note: series mostly up to about 46 µM; nearly all actives have a fitted effect of over 75% in size. The gist of the method:
(§2)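 Cells (500-1,000/well) in growth media were settled 5 h at 37 degrees C, then given compounds for 48 h. Viability was read as CellTiter-Glo luminescence. Primary runs used MIPE at 11 points (0.78 nM-46 µM) and NPC at 8 points (0.59 nM-46 µM); follow-ups used 11 points.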

The nature of assay [6]: qHTS of pediatric cancer cell lines to identify multiple opportunities for drug repurposing: Primary screen for Rh41 cells (AID 1347108). Note: nearly all actives have a fitted effect of over 70% in size. Note: potency is the fitted concentration of half-maximal effect. A digest of the protocol:
as §1

Assay [7] can be described thus: qHTS of pediatric cancer cell lines to identify multiple opportunities for drug repurposing: Confirmatory screen for NB1643 cells (AID 1347109). Note: nearly all actives have a fitted effect of over 45% in size. The gist of the method: as §2
A short description of assay [8]: qHTS of pediatric cancer cell lines to identify multiple opportunities for drug repurposing: Confirmatory screen for A673 cells (AID 1347110).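 Note: cells exposed to compound for 48 h before the viability read; nearly all actives have a fitted effect of over 65% in size.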 The gist of the method: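 Viability was read as ATP luminescence (CellTiter-Glo) after 48 h of compound exposure at 37 C in A673 cells seeded at 500-1,000/well. Titrations reached 46 uM final, with 11 points in the confirmatory screen. Concentration-response curves were fitted directly.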

A short description of assay [9]: qHTS of pediatric cancer cell lines to identify multiple opportunities for drug repurposing: Confirmatory screen for LAN-5 cells (AID 1347113). Note: nearly all actives have a fitted effect of over 65% in size. The gist of the method:
as §2

Assay [10] is described as follows: qHTS of pediatric cancer cell lines to identify multiple opportunities for drug repurposing: Confirmatory screen for DAOY cells (AID 1347114). Note: nearly all actives have a fitted effect of over 65% in size. The gist of the method:
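Viability measured as metabolically active cells via CellTiter-Glo luminescence following 48 hours of compound exposure, 11-point dilutions in confirmatory testing. 500-1,000 cells/well plated 5 hours before dosing; controls were DMSO and 2.3 µM bortezomib.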

Assay [11] in a line: qHTS of pediatric cancer cell lines to identify multiple opportunities for drug repurposing: Confirmatory screen for NB-EBc1 cells (AID 1347115).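 Note: cells exposed to compound for 48 h before the viability read; nearly all actives have a fitted effect of over 45% in size.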 A digest of the protocol:
as §2

A short description of assay [12]: qHTS of pediatric cancer cell lines to identify multiple opportunities for drug repurposing: Confirmatory screen for MG 63 (6-TG R) cells (AID 1347119). Note: nearly all actives have a fitted effect of over 55% in size. The gist of the method: as §2
A short description of assay [13]: qHTS of pediatric cancer cell lines to identify multiple opportunities for drug repurposing: Confirmatory screen for control Hh wild type fibroblast cells (AID 1347121). Note: nearly all actives have a fitted effect of over 70% in size. A digest of the protocol:
as §2

The nature of assay [14]: qHTS of pediatric cancer cell lines to identify multiple opportunities for drug repurposing: Confirmatory screen for U-2 OS cells (AID 1347122). Note: nearly all actives have a fitted effect of over 65% in size. A digest of the protocol: as §2
Assay [15] can be described thus: qHTS of pediatric cancer cell lines to identify multiple opportunities for drug repurposing: Confirmatory screen for Rh41 cells (AID 1347123). Note: nearly all actives have a fitted effect of over 60% in size. A digest of the protocol:
as §2

Assay [16] in a line: qHTS of pediatric cancer cell lines to identify multiple opportunities for drug repurposing: Confirmatory screen for RD cells (AID 1347124). A digest of the protocol:
as §2

The nature of assay [17]: qHTS of pediatric cancer cell lines to identify multiple opportunities for drug repurposing: Confirmatory screen for Rh18 cells (AID 1347125). Note: nearly all actives have a fitted effect of over 55% in size. The gist of the method: as §2
A short description of assay [18]: qHTS of pediatric cancer cell lines to identify multiple opportunities for drug repurposing: Confirmatory screen for Saos-2 cells (AID 1347127). Note: nearly all actives have a fitted effect of over 60% in size. A digest of the protocol: as §2
The nature of assay [19]: qHTS of pediatric cancer cell lines to identify multiple opportunities for drug repurposing: Confirmatory screen for SK-N-MC cells (AID 1347111).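 Note: potency is the fitted concentration of half-maximal effect; cells exposed to compound for 48 h before the readout; nearly all actives have a fitted effect of over 70% in size.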 The gist of the method:
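Metabolically active cells were quantified by ATP-dependent luminescence (CellTiter-Glo, 15 min at room temperature) following 48 h treatment. Cells had been plated at 500-1,000 per well and settled for 5 h beforehand.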

Assay [20] can be described thus: qHTS of pediatric cancer cell lines to identify multiple opportunities for drug repurposing: Confirmatory screen for Rh30 cells (AID 1347126). Note: nearly all actives have a fitted effect of over 55% in size. A digest of the protocol: as §2

On to `Cc1nc([N+](=O)[O-])cn1-c1ccc([N+](=O)[O-])cc1`, for which the Potency result in [1], in assay [2], in assay [3], in assay [4], in [5] and in [6] was “inactive” throughout.
With `CN1Cc2cc(C(=O)N3CCC(C4CCNCC4)CC3)ccc2N[C@@H](CC(=O)O)C1=O`, the Potency entry in assay [1], in assay [2], in assay [3], in assay [4], in assay [5] and in assay [6] was “inactive” throughout.
Regarding `COc1ccc2cc(C=O)ccc2c1`, the Potency entry in assay [1], in assay [2], in assay [3], in assay [4], in assay [5] and in assay [6] was “inactive” in each case.
On to `O=C(O)[C@@H](O)[C@H](O)[C@H](O)[C@@H](O)C(=O)O`, for which the Potency entry in assay [1], in assay [2], in [3], in assay [4], in assay [5] and in assay [6] was “inactive” in each case.
Consider `NS(=O)(=O)c1cc2c(cc1Cl)CN(C1CCCCC1)C2=O`, for which the Potency result in assay [1], in assay [2], in [3], in assay [4], in assay [5] and in assay [6] was “inactive” throughout.
Regarding `CC(COc1ccccc1)NN` (stereo unspecified), the Potency result in assay [1], in assay [2], in [3], in assay [4], in assay [5] and in [6] was “inactive” in each case.
Take `Cc1ncc(CO)c(CO)c1O`: the Potency result in assay [1], in [2], in assay [3], in assay [4], in assay [5] and in assay [6] was “inactive” each time.
Turning to `COc1cc(C(=O)NC2CCCNC2)cc(OC)c1OC` (stereo unspecified), the Potency result in assay [1], in assay [2], in assay [3], in assay [4], in assay [5] and in [6] was “inactive” each time.
With `O=C(OCC(COC(=O)c1cccnc1)(COC(=O)c1cccnc1)COC(=O)c1cccnc1)c1cccnc1`, the Potency result in [1], in assay [2], in assay [3], in [4], in assay [5] and in assay [6] was “inactive” throughout.
As for `CC(=O)Nc1ccc(S(=O)(=O)Nc2cc(C)on2)cc1`, the Potency entry in [1], in [2], in assay [3], in assay [4], in assay [5] and in assay [6] was “inactive” in each case.
Turning to `CO[C@]1(NC(=O)CSC(F)F)C(=O)N2C(C(=O)O)=C(CSc3nnnn3CCO)CO[C@H]21`, the Potency entry in assay [1], in assay [2], in assay [3], in assay [4], in [5] and in assay [6] was “inactive” throughout.
For `CC(=O)OCC[N+](C)(C)C`, the Potency entry in assay [1], in [2], in assay [3], in assay [4], in [5] and in assay [6] was “inactive” throughout.
Consider `COc1cc2nc(Cl)nc(N)c2cc1OC`, for which the Potency entry in [1], in [2], in assay [3], in assay [4], in [5] and in [6] was “inactive” each time.
For `CCCCCN(CCCOC)C(=O)C(CCC(=O)O)NC(=O)c1ccc(Cl)c(Cl)c1` (stereo unspecified), the Potency result in [1], in assay [2], in [3], in [4], in [5] and in [6] was “inactive” in each case.
With `O=C(O)c1ccccc1Nc1cc(Cl)ccc1C(=O)O`, the Potency entry in [1], in assay [2], in [3], in assay [4] and in [5] was “inactive” in each case. In [6], the Potency is 11.6 µM (active).
Turning to `CC(C(=O)O)c1ccc(/C=C2\CCCCC2=O)cc1` (stereo unspecified), the Potency entry in assay [1], in assay [2], in assay [3], in [4], in assay [5] and in [6] was “inactive” throughout.
As for `C1=CC2C3C=CC(C3)C2C1` (stereo unspecified), the Potency entry in assay [1], in assay [2], in [3], in [4], in [5] and in [6] was “inactive” each time.
For `COc1ccccc1OCC1CNC(=O)O1` (stereo unspecified), the Potency result in assay [1], in [2], in assay [3], in assay [4], in [5] and in assay [6] was “inactive” throughout.
On to `O=C(O)CCCC[P+](c1ccccc1)(c1ccccc1)c1ccccc1`, for which the Potency entry in assay [1], in assay [2], in assay [3], in assay [4], in assay [5] and in assay [6] was “inactive” each time.
On to `O=C1CC[C@H](C(=O)N2CCCCC2)N1`, for which the Potency result in [1], in [2], in [3], in [4], in [5] and in assay [6] was “inactive” throughout.
For the compound `O=C(CCOCCOCCOCCOCCC(=O)Nc1c(I)cc(I)c(C(=O)O)c1I)Nc1c(I)cc(I)c(C(=O)O)c1I`, the Potency result in assay [1], in assay [2], in assay [3], in [4] and in assay [6] was “inactive” in each case.
For `Oc1ccccc1`, the Potency result in [1], in assay [2], in [3], in assay [4] and in [6] was “inactive” in each case.
For `CC(=O)OCC(=O)[C@@]1(O)[C@H](OC(C)=O)C[C@H]2[C@@H]3CCC4=CC(=O)C=C[C@]4(C)[C@@]3(F)[C@@H](O)C[C@@]21C`, the Potency entry in assay [1], in assay [2], in assay [3], in assay [4], in [5] and in assay [6] was “inactive” in each case. Further, the Potency entry in assay [7], in [8], in [9], in [10], in assay [11] and in assay [12] was “inactive” throughout. Also, the Potency entry in assay [13], in assay [14], in [15], in assay [16], in [17] and in assay [18] was “inactive” throughout.
Turning to `O=C(c1ccccc1)c1ccccc1`, the Potency entry in assay [1], in [2], in [3] and in assay [5] was “inactive” throughout.
`Cc1ccc(C(=O)C(=O)O)cc1C`: the Potency result in [1], in assay [2], in assay [3], in assay [4] and in assay [6] was “inactive” throughout.
As to `CC(=O)c1cc2ccccc2s1`, the Potency result in [1], in assay [2], in assay [3], in assay [4] and in [6] was “inactive” throughout.
On to `C[C@]12CCC(=O)C=C1CC[C@@H]1[C@@H]2[C@@H](O)C[C@@]2(C)[C@H]1CC[C@]2(O)C(=O)COC(=O)CCC(=O)O`, for which the Potency result in assay [1], in assay [2], in assay [3], in assay [4], in [5] and in assay [6] was “inactive” throughout. Also, the Potency result in [7], in [8], in assay [9], in [10], in assay [12] and in [13] was “inactive” in each case. Besides, the Potency result in assay [14], in assay [15], in assay [16], in assay [17], in assay [20] and in [18] was “inactive” in each case. Also, the Potency in [19] was 18.5 µM (active).
On to `C[N+]1(CC2COC(c3ccccc3)(c3ccccc3)O2)CCCCC1` (stereo unspecified), for which the Potency result in assay [1], in [2], in assay [3], in assay [4] and in assay [6] was “inactive” throughout.
